HSF1 inhib: HSF1 inhibition; NIH3T3-HGL HSE-luciferase, MG132-induced, luminescence 8 h; hits give low values; activity change, negative = inhibition, % at 7.5 µM (by protocol); hit rate 0.77% among 300,000; AID 2098;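 active = more than half of replicate wells show activity change below -50%, luminescence cut by over half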;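 also: luciferase reports HSF-1 transcriptional activity via heat shock element; 0% = median of DMSO wells and -100% = zero luminescence signal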
HIF activator: HIF pathway transcriptional activation; U2OS HRE-luciferase reporter, luminescence; normalized: DMSO 0%, desferrioxamine 100%; activation, % at 7.5 µM (by protocol); hit rate 0.32% among 300,000; AID 1910;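 active = mean activation of at least 10% of the iron chelator positive control signal, with at least half of replicates also reaching 10%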
HSP90 refold inh: inhibitors of HSP90 luciferase refolding in rabbit reticulocyte lysate; luciferase refolding luminescence, 3 h; inhibition, % at 5.6 µM; hit rate 0.91% among 290,000; AID 1789;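 active = inhibition above the screen-wide mean plus 3 SD, computed separately per campaign, cut at about 16% in these data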;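 also: 0% = DMSO wells and 100% = 60 µM geldanamycin wells; inhibitors lower the luminescence because luciferase stays unfolded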
HSF1 activator: increases HSF-1 driven luciferase reporter signal; activation, % at 9 µM; hit rate 1.7% among 300,000; AID 504408; NIH3T3-HGL HSF-1 luciferase reporter, MG132, 8 h; 100% = twice DMSO control signal;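 active = mean replicate activation of at least 50% with a set share of replicates each reaching 50%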;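 also: 0% = median of the neutral control wells and 100% = twice that signal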
ARNT-TACC3 inh: ARNT/TACC3 interaction disruption; AlphaScreen His-ARNT PAS-B/GST-TACC3 binding, luminescence; TACC3 fragment carries E629A point mutation; inhibition, % at 9.99 µM; hit rate 0.66% among 390,000;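 active = mean inhibition of replicates at least 50% and at least half of replicates each reaching 50%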;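 also: 0% = complete ARNT plus TACC3 wells and 100% = ARNT alone without TACC3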
ARNT Alpha ctr-1: counter-screen for ARNT/TACC3 inhibitors: AlphaScreen artifacts. hit rate 50% among 1,200. AID 651705. shares compounds with ARNT-TACC3 inh. AC50, µM (titrated, usually from 68 µM), without a hit: at the highest dose activity change, negative = signal decrease. His-ARNT PASB-GST AlphaScreen artifact counter-screen, luminescence;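 active = every separate test run was called active for a drop in luminescence, with AC50 within twice the top valid dose, actives reach about 71 µM in these data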
ARNT Alpha ctr-2: produces AlphaScreen artifacts in ARNT-TACC3 counter-screen; shares compounds with ARNT-TACC3 inh; Dual-tagged His-ARNT PASB-GST AlphaScreen artifact counter-screen; AC50, µM; hit rate 70% among 45; AID 720564;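 active = luminescence drop, with half-maximal potency fitted within twice the sample's top valid dose, cut at about 70 µM in these data; inactive = the rest, including signal moving the wrong way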
An asterisk follows results filed as active; nt = not tested or not shown; + = active, no number; [ ] = another dose, or the depositor's remark. Compounds with a hit are over-represented: about 3.1% of the library has one in this group of screens.

SMILES	HSF1 inhib	HIF activator	HSP90 refold inh	HSF1 activator	ARNT-TACC3 inh	ARNT Alpha ctr-1	others
c1ccc(-c2nnc(-c3ccccn3)nc2N2CCC(N3CCOCC3)CC2)cc1	nt	nt	nt	nt	nt	0.92µM*
Cc1ccc(NC(=O)CSc2n[nH]c(-c3ccccn3)n2)cc1	-4	0	3	0	70*	9.2µM*
COc1cccc(C(=O)Nc2nnc(-c3cccs3)o2)c1	10	1	4	11	52*	67µM*
COc1cc(-c2nnc(NC(=O)c3ccco3)o2)cc(OC)c1OC	-3	0	nt	-1	43*	-13%
OCCCNc1nc(-c2ccccn2)nnc1-c1ccccc1	nt	nt	nt	nt	nt	1.2µM*
COc1cccc(CNc2nc(-c3ccccn3)nnc2-c2ccccc2)c1	nt	nt	nt	nt	nt	1.6µM*
CCOC(=O)Cc1nnc(NC(=O)c2ncn[nH]2)s1	-10	0	7	-3	69*	-8%
COCCNC(=O)c1cc2c(c(-c3cccc(-c4cccc(F)c4)c3)n1)[C@H](CCO)N([S@@](=O)C(C)(C)C)C2	nt	nt	nt	nt	11	nt
COCCNC(=O)C[C@@H]1C[C@H]2c3cc(NC(=O)C4CCOCC4)ccc3O[C@H]2[C@H](CO)O1	nt	nt	nt	nt	+	-7%[38 µM]
CCc1c(C)sc(NC(=O)C2CC(c3c(F)cccc3Cl)=NO2)c1C#N (stereo not drawn)	3	2	-2	14	+	3%
CC(=O)Nc1ccc2c(c1)C(=O)N(C)[C@H]1CC[C@H](CC(=O)NCc3ccc(Cl)cc3)O[C@H]1CO2	nt	nt	nt	nt	-3	nt
c1ccc(CCNc2nc(-c3ccccn3)nnc2-c2ccccc2)cc1	nt	nt	nt	nt	nt	2.5µM*
O=C(NCCCN1CCOCC1)c1cc(-c2ccc(Cl)c(Cl)c2)on1	0	2	-1	-1	-10	nt
COCC(=O)N1[C@@H]2CN(C(=O)NC(C)C)c3ccccc3[C@@H]2[C@@H]1CO	nt	nt	nt	nt	-2	nt
Cc1noc(C)c1NC(=O)Nc1ccc2c(c1)CC(=O)N([C@H](C)CO)C[C@@H](C)[C@@H](CN(C)S(=O)(=O)c1ccc(F)cc1)O2	nt	nt	nt	nt	-3	nt
COc1ccc(S(=O)(=O)Nc2ccc3c(c2)C(=O)N([C@@H](C)CO)C[C@H](C)[C@@H](CN(C)C(=O)Nc2ccc(F)cc2)OCCCC[C@@H](C)O3)cc1	nt	nt	nt	nt	-13	nt
Cc1ccc(NC(=O)CN(C)C(=O)COc2cccc3cccnc23)cc1	1	-1	-2	-4	58*	-17%
CN1CCN(C(=O)c2cc(-c3ccccc3)on2)CC1	4	1	-2	5	-4	3%[38 µM]
Cc1cc(C)c2nc(N3CCCC(C(=O)NCCCN4CCOCC4)C3)sc2c1 (stereo not drawn)	-4	2	2	12	-2	nt
CO[C@@H]1CC[C@H]2CCN(C)C(=O)C[C@@H](c3ccccc3)CN(C)C(=O)c3cccc(C#N)c3OC[C@H]1O2	nt	nt	nt	nt	-6	nt
CO[C@@H]1CN(C)C(=O)c2ccc(NC(=O)c3ccccc3)cc2OC[C@@H](C)N(C(=O)CN(C)C)C[C@H]1C	nt	nt	nt	nt	3	nt
NC(=O)CSc1nnc(-c2ccc(O)cc2)n1Cc1ccco1	-1	-1	-1	6	38*	28µM*
Cc1[nH]n(-c2ncc(-c3ccccc3)s2)c(=O)c1C(c1ccc(Cl)cc1)C(C#N)C#N (stereo not drawn)	2	-1	2	20	4	nt
O=C(Nc1nnc(-c2cccs2)o1)c1ccco1	0	0	2	7	51*	-20%
CC(=O)OCC1OC(n2ccc3ccccc32)C(OC(C)=O)C(OC(C)=O)C1OC(C)=O (stereo not drawn)	-2	-1	0	-10	-9	nt
SMILES	HSF1 inhib	HIF activator	HSP90 refold inh	HSF1 activator	ARNT-TACC3 inh	ARNT Alpha ctr-1	others
O=C(CSc1n[nH]c(-c2ccccn2)n1)Nc1ccc(F)cc1	6	0	0	26	70*	11µM*
CC(C)(CCO)NC(=S)NC1CC2C=CC1C2 (stereo not drawn)	-3	0	5	-3	-12	nt
O=c1oc2cc(O)c(Cl)cc2c2ccccc12	1	0	-1	-13	0	nt
CNC[C@@H]1Oc2cc(C#Cc3ccccn3)ccc2S(=O)(=O)N([C@@H](C)CO)C[C@H]1C	nt	nt	nt	nt	34	nt
O=S(=O)(c1ccccc1)N1C[C@H]2[C@@H](c3ccccc31)[C@H](CO)N2Cc1ccccc1	nt	nt	nt	nt	0	nt
OCCN1CCN(Cc2cc(Cl)c3cccnc3c2O)CC1	-2	2	0	19	63*	8.5µM*
C[C@@H]1CN([C@H](C)CO)C(=O)c2cc(NS(C)(=O)=O)ccc2O[C@@H]1CN(C)Cc1ccc(Cl)c(Cl)c1	nt	nt	nt	nt	-6	nt
C[C@@H](NC(=O)[C@@H]1[C@@H](CO)[C@@H]2Cn3c(cccc3=O)[C@@H]2N1CC1CC1)c1ccccc1	nt	nt	nt	nt	6	nt
COc1ccccc1N1CCN(S(=O)(=O)CCNC(=O)C2CC(=O)N(c3ccccc3)C2)CC1 (stereo not drawn)	-4	0	0	-6	4	nt
O=C1S/C(=C\c2ccc(N3CCOCC3)o2)C(=O)N1Cc1ccc(F)cc1	nt	nt	-1	nt	-3	nt
COc1ccc(-c2nc(C#N)c(N3CCCCC3)o2)cc1	20	-22	-6	74*	54*	71µM*
c1ccc(-c2nnc(-c3ccccn3)nn2)nc1	18	2	nt	25	74*	-33%
COC(=O)C(CC#Cc1ccc2c(c1)[C@]1(C(=O)N2)[C@H](c2ccc(OCCO)cc2)N2[C@H](c3ccccc3)[C@H](c3ccccc3)OC(=O)[C@H]2[C@@H]1C(=O)N1CCCCCCC1)C(=O)OC	nt	nt	nt	nt	63*	-34%[38 µM]
Cc1ccc(C(=O)n2nnc3ccccc32)cc1	-10	1	-2	-23	nt	nt
N#CC1=C(N)Oc2n[nH]c(-c3ccccn3)c2C1c1c(F)cccc1Cl (stereo not drawn)	11	0	-2	1	55*	-8%
c1ccc(CNc2nc(-c3ccccn3)nnc2-c2ccccc2)cc1	nt	nt	nt	nt	nt	0.79µM*
Cc1ccc2nc(NC(=O)Cc3cccs3)sc2c1	25	2	7	45	3	nt
c1ccc(-c2nnc(-c3ccccn3)nc2NCC2CCOCC2)cc1	nt	nt	nt	nt	nt	1.1µM*
NS(=O)(=O)c1ccc(CCNC(=O)c2ccc(Br)s2)cc1	3	0	-2	7	-2	nt
O=C(NC[C@H]1[C@@H](c2ccccc2)[C@@H](CO)N1Cc1ccccn1)C1CC1	nt	nt	nt	nt	48*	-12%[42 µM]
C/C(=N\NC(=O)c1cccc2ccccc12)c1ccccn1	5	1	-2	-5	63*	29µM*
O=C(O)c1ncn(Cc2ccccc2)c1C(=O)O	-2	0	-5	14	62*	-23%
O=C(CCNS(=O)(=O)c1ccc(Cl)cc1)NCc1cccs1	-5	0	2	1	-27	nt
CCC(=O)N(C)C[C@@H]1Oc2cc(-c3ccncc3)ccc2S(=O)(=O)N([C@@H](C)CO)C[C@@H]1C	nt	nt	nt	nt	-6	nt
C[C@@H](Nc1nc(-c2ccccn2)nnc1-c1ccccc1)c1ccccc1	nt	nt	nt	nt	nt	2.4µM*
O=C(O)CCC(=O)N1CCN(S(=O)(=O)c2ccc3ccccc3c2)CC1	-3	-8	1	9	nt	nt

Source: PubChem
